Compound activity (PubChem)
Sampled rows, rich in hits. Any-hit rate of the full collection: about 0.5%.
Tat transport: E. coli Tat transport inhibition | 340,000 tested, 0.036% active | E. coli MC4100 TorA-mCherry Tat export, fluorescence | inhibition, % at 10 µM;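 active = mean replicate inhibition at least 50% and at least half of replicates individually reaching 50%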;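 note: exported cargo escapes ClpAP degradation while cytoplasmic cargo is degraded and loses fluorescence; 0% = median of neutral control wells and 100% = median of NaSCN control wells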
AddAB inh: less growth of phage-infected E. coli with AddAB; E. coli expressing H. pylori AddAB, absorbance growth; 330,000 tested, 0.29% active; inhibition, % at 11.9 µM; in the data active = inhibition above about 12%;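 note: 0% = vehicle wells of infected cells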
E coli growth-1: counter-screen for AddAB inhibitors: E. coli growth inhibition; E. coli V3065 growth, OD600 absorbance, 18 h; inhibition, % at 11.9 µM; 330,000 tested, 0.27% active;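 active = inhibition above the campaign's mean inhibition across all tested compounds plus 3 SD, cut at about 9.9% in these data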;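 note: uninfected addAB+ strain grown without phage in ampicillin broth; 0% = DMSO wells and 100% = ciprofloxacin 0.95 µg/ml wells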
phage Ecoli inh: E. coli growth loss with phage present | growth absorbance | AID 651602 | inhibition, % at 11.9 µM | 360,000 tested, 0.26% active; in the data active = inhibition above about 11%
E coli growth-2: blocks Escherichia coli growth | OD600, 23 h; stronger effect = lower value | OD600 absorbance (no concentration beside the values) | 330,000 tested, 0.21% active | AID 1053175;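 active = OD600 absorbance below the run mean of sample wells minus 3.6 SD, in any replicate, cut at about 0.56 in these data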
RecBCD conf: confirmation: growth loss of phage-infected RecBCD+ E. coli (RecBCD inhibitor screen). shares compounds with phage Ecoli inh. E. coli V66 + T4 2- phage, growth OD. inhibition, % at 11.9 µM. 890 tested, 45% active. AID 651982;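 active = mean inhibition over triplicates exceeding the hit threshold derived in the original primary screen, cut at about 11% in these data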
Ecoli viability: inhibits E. coli viability, flagging RecBCD hits as nonselective | shares compounds with phage Ecoli inh | 890 tested, 29% active | inhibition, % at 11.9 µM | absorbance (OD) growth; in the data active = inhibition above about 20%;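 note: E. coli strain V66 grown with compound alone and no phage infection; 0% = bacteria with DMSO vehicle only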
AddAB counter: growth loss of phage-infected AddAB E. coli, RecBCD counter-screen. shares compounds with phage Ecoli inh. E. coli expressing H. pylori AddAB + T4 phage, OD growth; gene 2 mutant T4, recBCD-deleted host. inhibition, % at 11.9 µM. 890 tested, 45% active;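 active = mean inhibition above the solvent-only control wells' mean plus 3 SD, cut at about 22% in these data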;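 note: higher means less bacterial growth from phage killing when AddAB is blocked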
Active calls of the source: *; · = no result given; ! = repeats disagree.

SMILES	Tat transport	AddAB inh	E coli growth-1	phage Ecoli inh	E coli growth-2	RecBCD conf	Ecoli viability	AddAB counter
CN(C)[C@@H]1C(=O)C(C(N)=O)=C(O)[C@@]2(O)C(=O)C3=C(O)c4c(O)cccc4[C@@](C)(O)[C@H]3C[C@@H]12	·	-1	-1	·	·	·	·	·
CN(C)[C@@H]1C(=O)C(C(N)=O)=C(O)[C@@]2(O)C(=O)C3=C(O)c4c(O)cccc4[C@@](C)(O)C3[C@H](O)C12 (some centres not stated)	150*!	0	0	98*	·	101*	102*	102*
COC(=O)C1=C(c2cccc(C#N)c2)CC2CCC1N2C(=O)NC1CC1 (configuration not stated)	·	·	·	·	0.71	·	·	·
COc1cc(C2OCC3C(c4cc(OC)c(OC5OC(CO)C(O)C(O)C5O)c(OC)c4)OCC23)cc(OC)c1OC1OC(CO)C(O)C(O)C1O (configuration not stated)	·	·	·	·	0.65	·	·	·
CN(C)[C@@H]1C(=O)C(C(N)=O)=C(O)[C@@]2(O)C(=O)C3=C(O)c4c(O)ccc(Cl)c4[C@@](C)(O)C3C[C@@H]12 (some centres not stated)	150*	·	·	99*	·	101*	104*	105*
Cc1cc2c(C(C)C)c(O)c(O)c(C=O)c2c(O)c1-c1c(C)cc2c(C(C)C)c(O)c(O)c(C=O)c2c1O	·	·	·	15*	·	5	5	7
